From PubChem BioAssay (Tox21)
Unmarked numbers belong to inactive results. Results filed as inconclusive are left out. A call without a number means that no potency is given here. The source made the active and inactive calls. Unless noted, calls follow the shape of the full dose curve.

How the values were obtained:
[1] = Nuclear factor erythroid 2-related factor 2/antioxidant responsive element (Nrf2/ARE) small molecule agonists: qHTS cell viability counter screen in human keratinocytes (AID 1919968; active = well fitted curve in the direction sought with a large enough effect in the repeat runs; an effect the other way counts as inactive or inconclusive; also: nearly all actives have a fitted effect of over 55% in size)
In short: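 In human HaCaT keratinocytes stably expressing an ARE-driven luciferase, compound exposure lasted 23 h at 37 C under 5% CO2. Viable cells are quantified with a protease-based fluorogenic reagent (CellTiter-Fluor) read 1 h after addition.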

[2] = Nuclear factor erythroid 2-related factor 2/antioxidant responsive element (Nrf2/ARE) small molecule agonists: luciferase reporter gene qHTS assay in human keratinocytes (AID 1919969); also: nearly all actives have a fitted effect of over 35% in size
[3] = target: Gonadotropin-releasing hormone receptor (Homo sapiens) (UniProt P30968); assay: Human gonadotropin-releasing hormone receptor (GnRHR) small molecule agonists, calcium flux assay in GnRHR-HEK293 cells (AID 1920063); also: nearly all actives have a fitted effect of over 35% in size
Gonadotropin-releasing hormone receptor (Homo sapiens), sequence (P30968 whole entry, looked up): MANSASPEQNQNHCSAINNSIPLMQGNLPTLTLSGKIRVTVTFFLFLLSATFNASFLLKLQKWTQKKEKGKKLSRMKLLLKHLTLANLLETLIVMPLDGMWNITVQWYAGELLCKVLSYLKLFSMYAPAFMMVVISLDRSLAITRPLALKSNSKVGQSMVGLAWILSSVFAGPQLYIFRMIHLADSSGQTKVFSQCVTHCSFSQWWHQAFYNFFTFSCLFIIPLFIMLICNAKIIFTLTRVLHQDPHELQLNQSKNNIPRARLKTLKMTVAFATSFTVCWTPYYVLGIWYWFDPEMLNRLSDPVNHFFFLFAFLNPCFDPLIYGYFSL
In short: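 Intracellular calcium rise is the read-out: engineered human GnRHR HEK293 cells, dye-loaded, are exposed to DMSO-dissolved compounds and fluorescence at Ex/Em 480/540 is tracked for 3 min.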

[4] = target: KiSS-1 receptor (Homo sapiens) (UniProt Q969F8); assay: Human kisspeptin (KISS1R) small molecule agonists, calcium flux assay in KISS1R-HEK293 cells (AID 1920064; active = well fitted curve in the direction sought with a large enough effect in the repeat runs; an effect the other way counts as inactive or inconclusive)
KiSS-1 receptor (Homo sapiens), sequence (Q969F8 whole entry, looked up): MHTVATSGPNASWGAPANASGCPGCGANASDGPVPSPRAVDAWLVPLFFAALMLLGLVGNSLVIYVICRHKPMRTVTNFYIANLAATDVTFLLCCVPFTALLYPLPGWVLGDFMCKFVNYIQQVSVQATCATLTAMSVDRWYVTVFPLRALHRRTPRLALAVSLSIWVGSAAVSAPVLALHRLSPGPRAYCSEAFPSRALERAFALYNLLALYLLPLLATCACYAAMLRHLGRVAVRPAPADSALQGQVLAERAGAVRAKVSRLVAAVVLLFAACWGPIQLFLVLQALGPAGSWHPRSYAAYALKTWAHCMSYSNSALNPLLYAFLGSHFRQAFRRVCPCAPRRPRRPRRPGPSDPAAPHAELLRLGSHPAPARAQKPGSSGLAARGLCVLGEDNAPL
In short: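 Concentration-response testing used 15 concentrations in triplicate on human KISS1R-expressing HEK293 cells. Calcium-dependent fluorescence (Ex/Em 480/540) was followed kinetically for 3 min after compound transfer.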

[5] = G protein-coupled receptor (GPCR) small molecule agonists, calcium flux assay: HEK293 wild type cell line counter screen (AID 1920065)
In short: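 Fluorescence intensity signals activation. After overnight (18 h) culture and a 1 h calcium dye load at 37 C, compounds are added by pin tool and the plate read at 480/540 nm for 3 min in 1 s steps.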

[6] = p53 small molecule agonists, cell-based qHTS assay with human liver microsomes: qHTS cell viability counter screen (AID 1963579); also: nearly all actives have a fitted effect of over 45% in size
In short: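 After the 460/530 nm beta-lactamase read, CellTiter-Glo was added to the same wells and luminescence measured after 30 min at room temperature, giving viability of p53RE-bla cells treated 16 h with compounds plus microsomes and NADPH.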

[7] = p53 small molecule agonists, cell-based qHTS assay with rat liver microsomes: qHTS cell viability counter screen (AID 1963580); also: nearly all actives have a fitted effect of over 45% in size
In short: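 Cytotoxicity counter screen: intracellular ATP measured by CellTiter-Glo luminescence in the same wells as the beta-lactamase reporter read, on HCT-116 p53RE-bla cells exposed 16 h at 37 C to compounds with rat liver microsomes and NADPH, each 0.5 mg/mL final.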

[8] = p53 small molecule agonists, cell-based qHTS assay: qHTS cell viability counter screen (AID 1963581); also: nearly all actives have a fitted effect of over 45% in size
In short: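 Luminescence from CellTiter-Glo, reflecting ATP content, serves as the cytotoxicity measure; it is taken after the 2 h reporter substrate step in HCT-116 p53RE-bla cells dosed for 16 h at 37 C.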

[9] = target: 5-hydroxytryptamine receptor 2A (Homo sapiens) (UniProt P28223); assay: 5-hydroxytryptamine receptor 2A (HTR2A) small molecule antagonists, cell-based qHTS assay (AID 1963586); also: nearly all actives have a fitted effect of over 45% in size
5-hydroxytryptamine receptor 2A (Homo sapiens), sequence (P28223 whole entry, looked up): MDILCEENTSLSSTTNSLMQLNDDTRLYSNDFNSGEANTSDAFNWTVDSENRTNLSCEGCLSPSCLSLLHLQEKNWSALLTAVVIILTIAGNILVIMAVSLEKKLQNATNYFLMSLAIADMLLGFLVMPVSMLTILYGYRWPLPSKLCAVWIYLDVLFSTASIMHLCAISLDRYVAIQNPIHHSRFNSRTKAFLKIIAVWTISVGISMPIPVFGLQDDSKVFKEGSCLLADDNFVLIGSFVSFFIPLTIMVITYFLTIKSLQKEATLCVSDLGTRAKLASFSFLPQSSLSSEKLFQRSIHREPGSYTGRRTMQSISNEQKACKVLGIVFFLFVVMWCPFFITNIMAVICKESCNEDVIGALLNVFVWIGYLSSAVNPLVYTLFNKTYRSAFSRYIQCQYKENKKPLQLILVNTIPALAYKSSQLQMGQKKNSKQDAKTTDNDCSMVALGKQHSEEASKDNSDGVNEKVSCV
In short: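 CHO cells stably expressing human HTR2A were plated for 18 h at 37 C, then loaded with calcium dye for 1 h. Compounds were preincubated 5 min at room temperature before DOI (4 nM solution) was added. Kinetic fluorescence was read for 3 min.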

[10] = target: 5-hydroxytryptamine receptor 2A (Homo sapiens) (UniProt P28223); assay: 5-hydroxytryptamine receptor 2A (HTR2A) small molecule agonists, cell-based qHTS assay (AID 1963587); also: nearly all actives have a fitted effect of over 30% in size
In short: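 CHO cells stably expressing human HTR2A, plated 18 h, loaded with calcium dye 1 h at 37 C. Agonist mode: compounds added and intracellular calcium fluorescence recorded kinetically for 2 min at 1 sec intervals.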

[11] = target: Muscarinic acetylcholine receptor M1 (Homo sapiens) (UniProt P11229); assay: Cholinergic receptor muscarinic 1 (CHRM1) small molecule antagonists, cell-based qHTS assay (AID 1963588); also: nearly all actives have a fitted effect of over 40% in size; also: potency is read from the fitted curve at half-maximal effect
Muscarinic acetylcholine receptor M1 (Homo sapiens), sequence (P11229 whole entry, looked up): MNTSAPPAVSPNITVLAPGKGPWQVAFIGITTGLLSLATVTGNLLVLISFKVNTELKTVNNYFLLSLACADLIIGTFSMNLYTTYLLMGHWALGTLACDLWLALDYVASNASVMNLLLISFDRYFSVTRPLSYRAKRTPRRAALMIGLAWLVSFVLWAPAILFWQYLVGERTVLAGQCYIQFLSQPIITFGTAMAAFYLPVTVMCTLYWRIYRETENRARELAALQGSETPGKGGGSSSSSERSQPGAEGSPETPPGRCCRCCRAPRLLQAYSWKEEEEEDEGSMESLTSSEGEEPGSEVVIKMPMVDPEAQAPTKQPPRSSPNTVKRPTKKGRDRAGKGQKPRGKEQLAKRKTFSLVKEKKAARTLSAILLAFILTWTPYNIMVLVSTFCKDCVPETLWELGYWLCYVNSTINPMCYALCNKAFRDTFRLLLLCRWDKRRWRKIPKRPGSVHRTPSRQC
In short: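 Compounds were tested at 15 concentrations in three independent runs. Dye-loaded CHRM1-CHO cells were exposed 5 min at room temperature before stimulation by acetylcholine added at 50nM. Intracellular calcium was read kinetically on FDSS for 3 min.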

[12] = target: Muscarinic acetylcholine receptor M1 (Homo sapiens) (UniProt P11229); assay: Cholinergic receptor muscarinic 1 (CHRM1) small molecule agonists, cell-based qHTS assay (AID 1963589); also: nearly all actives have a fitted effect of over 35% in size
In short: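 Fluorescent calcium dye reports M1 activation in stably transfected CHO cells. Compounds, 15 concentrations, added after 1 h dye loading at 37 C; kinetic reading at 1 sec intervals.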

[13] = cAMP Responsive Elements (CRE) small molecule agonists, cell-based qHTS assay (AID 1963590)
In short: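 Compound exposure lasted 3 h at 37 C/5% CO2 in CRE-bla HEK 293T cells grown in assay medium with 10% dialyzed FBS and 25 mM HEPES. Reporter signal came from LiveBLAzer B/G FRET substrate, 2 h, room temperature.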

[14] = cAMP Responsive Elements (CRE) small molecule antagonists, cell-based qHTS assay (AID 1963591; active = well fitted inhibition curve with a large enough effect in the signal ratio in the repeat runs, not every such curve was filed as active; the % refers to the signal ratio)
In short: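 Stimulation used NKH477 at a final 0.25 uM for 3 h in compound-treated CRE-bla HEK293T cells, seeded 18 h beforehand. Reporter activity was measured with LiveBLAzer B/G FRET substrate after 2 h at room temperature.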

[15] = target: Beta-2 adrenergic receptor (Homo sapiens) (UniProt P07550); assay: Adrenergic beta2 receptor (ADRB2) small molecule antagonists, cell-based qHTS assay (AID 1963592); also: series mostly up to about 92 µM; nearly all actives have a fitted effect of over 50% in size
Beta-2 adrenergic receptor (Homo sapiens), sequence (P07550 whole entry, looked up): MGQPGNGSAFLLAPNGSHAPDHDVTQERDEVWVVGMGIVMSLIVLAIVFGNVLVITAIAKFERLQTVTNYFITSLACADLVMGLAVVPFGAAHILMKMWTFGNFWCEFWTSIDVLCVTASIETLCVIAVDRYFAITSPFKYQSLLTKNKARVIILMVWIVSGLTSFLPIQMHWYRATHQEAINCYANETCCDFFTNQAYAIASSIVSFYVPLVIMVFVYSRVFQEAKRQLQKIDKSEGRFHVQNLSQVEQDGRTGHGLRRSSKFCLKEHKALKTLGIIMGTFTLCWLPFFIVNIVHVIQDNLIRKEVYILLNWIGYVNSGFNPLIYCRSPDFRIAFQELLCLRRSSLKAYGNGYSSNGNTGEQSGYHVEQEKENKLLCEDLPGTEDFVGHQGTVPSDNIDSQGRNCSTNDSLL
In short: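 Assay format: CHO-ADRB2 cells, 18-20hr seeding at 37C/5% CO2, then compound plus 1nM isoproterenol agonist mix for 0.5hr RT. Homogeneous time-resolved fluorescence cAMP detection after 1hr, expressed as 665/615 nm ratio.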

[16] = target: D(2) dopamine receptor (Homo sapiens) (UniProt P14416); assay: Dopamine D2 receptor (DRD2) small molecule agonists, cell-based qHTS assay (AID 1963594); also: nearly all actives have a fitted effect of over 35% in size
D(2) dopamine receptor (Homo sapiens), sequence (P14416 whole entry, looked up): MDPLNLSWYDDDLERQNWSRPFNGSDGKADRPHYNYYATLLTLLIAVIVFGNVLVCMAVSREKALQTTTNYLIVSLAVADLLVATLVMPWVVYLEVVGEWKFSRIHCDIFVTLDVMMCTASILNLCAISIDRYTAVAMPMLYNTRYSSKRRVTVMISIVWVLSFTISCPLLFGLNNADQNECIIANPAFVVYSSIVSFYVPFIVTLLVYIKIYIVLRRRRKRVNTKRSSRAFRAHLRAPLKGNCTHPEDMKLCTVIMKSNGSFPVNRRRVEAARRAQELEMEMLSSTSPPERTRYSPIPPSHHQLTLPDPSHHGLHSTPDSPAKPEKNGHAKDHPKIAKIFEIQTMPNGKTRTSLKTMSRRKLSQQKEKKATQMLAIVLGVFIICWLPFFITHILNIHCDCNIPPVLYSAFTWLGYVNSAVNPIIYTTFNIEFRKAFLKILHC
In short: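 HEK293 cells stably expressing human DRD2, pre-treated with PDE inhibitor Ro20-1724 (0.1 mM final) and compound 10 min at room temperature, then stimulated with NKH477 (200nM […]) for 30 min. cAMP read by HTRF (665/620 nm).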

[17] = target: D(2) dopamine receptor (Homo sapiens) (UniProt P14416); assay: Dopamine D2 receptor (DRD2) small molecule antagonists, cell-based qHTS assay (AID 1963595; active = well fitted inhibition curve with a large enough effect in the signal ratio in the repeat runs, with a control signal flat; the % refers to the signal ratio)
In short: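 HTRF cAMP read-out at 665 and 620 nm emission (340 nm excitation). Antagonist mode: compounds were tested against 12 nM quinpirole in DRD2-HEK293 cells, with 200 nM NKH477 raising cAMP and 0.1 mM Ro20-1724 blocking its breakdown.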

[18] = target: Beta-2 adrenergic receptor (Homo sapiens) (UniProt P07550); assay: Adrenergic beta2 receptor (ADRB2) small molecule agonists, cell-based qHTS assay (AID 1963593);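 also: CHO cells stably overexpressing human ADRB2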
In short: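 CHO cells stably over-expressing ADRB2 were plated overnight at 37C, then dosed with compounds plus a stimulation mix containing 100uM IBMX and 25uM Ro-20-1724 for 0.5hr at room temperature. cAMP was measured by HTRF competition, 1hr.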

SMILES	Potency [1]	Potency [2]	Potency [3]	Potency [4]	Potency [5]	Potency [6]	Potency [7]	Potency [8]	Potency [9]	Potency [10]	Potency [11]	Potency [12]	Potency [13]	Potency [14]	Potency [15]	Potency [16]	Potency [17]	Potency [18]
CCC(C)COC(C)=O (stereo not drawn)	inactive	inactive	inactive	inactive	inactive	inactive	inactive	inactive	inactive	inactive	inactive	inactive	inactive	inactive	inactive	inactive	–	–
OC(C#CCN1CCCC1)(c1ccccc1)c1ccccc1	inactive	inactive	inactive	inactive	inactive	inactive	inactive	inactive	inactive	inactive	6.5 nM (active)	inactive	inactive	inactive	inactive	inactive	inactive	–
O=C(Cl)c1cccc([N+](=O)[O-])c1	inactive	inactive	inactive	inactive	inactive	inactive	inactive	inactive	inactive	inactive	inactive	inactive	inactive	inactive	inactive	inactive	inactive	–
Nc1cc(N)cc(C(=O)O)c1	inactive	inactive	inactive	inactive	inactive	inactive	inactive	inactive	inactive	inactive	inactive	inactive	inactive	inactive	inactive	inactive	–	–
Cc1ccc(C(=O)O)cc1[N+](=O)[O-]	inactive	inactive	inactive	inactive	inactive	inactive	inactive	inactive	inactive	inactive	inactive	inactive	inactive	inactive	inactive	inactive	–	–
CCOc1ccc(NS(=O)(=O)c2ccc(N)cc2)nn1	inactive	inactive	inactive	inactive	inactive	inactive	inactive	inactive	inactive	inactive	inactive	inactive	inactive	inactive	inactive	inactive	inactive	–
Clc1cccc(C(c2ccc3nc[nH]c3c2)n2ccnc2)c1 (stereo not drawn)	inactive	inactive	inactive	inactive	inactive	inactive	inactive	inactive	inactive	inactive	inactive	inactive	inactive	inactive	inactive	inactive	inactive	–
CSc1ccc(Oc2ccc(S(N)(=O)=O)cc2CN(C)C)cc1C	inactive	inactive	inactive	inactive	inactive	inactive	inactive	inactive	inactive	inactive	inactive	inactive	inactive	inactive	inactive	inactive	–	–
CCCCCCCCNC	inactive	inactive	inactive	inactive	inactive	inactive	inactive	inactive	inactive	inactive	inactive	inactive	inactive	inactive	inactive	inactive	inactive	–
COc1ccc(/C=N/NC(=O)c2ccncc2)cc1OC	inactive	inactive	inactive	inactive	inactive	inactive	inactive	inactive	inactive	inactive	inactive	inactive	inactive	inactive	inactive	inactive	inactive	–
Cc1cc(C)c(N)cc1C	inactive	inactive	inactive	inactive	inactive	inactive	inactive	inactive	inactive	inactive	inactive	inactive	inactive	inactive	inactive	inactive	inactive	–
OC1CCCCC1c1ccccc1 (stereo not drawn)	inactive	inactive	inactive	inactive	inactive	inactive	inactive	inactive	inactive	inactive	inactive	inactive	inactive	inactive	inactive	inactive	–	–
CC(CCc1ccc2c(c1)OCO2)NN (stereo not drawn)	inactive	inactive	inactive	inactive	inactive	inactive	inactive	inactive	inactive	inactive	inactive	inactive	inactive	inactive	inactive	–	inactive	inactive
Cc1ccc(Nc2c(F)cccc2Cl)c(CC(=O)O)c1	inactive	inactive	inactive	inactive	inactive	inactive	inactive	inactive	inactive	inactive	inactive	inactive	inactive	inactive	inactive	inactive	inactive	–
